These results are taken from PubChem BioAssay (EPA / NIEHS).

Inconclusive results are not listed. Calls of active or inactive are those of the source. Rule for the calls, unless noted: active = hit-call score of the fitted dose curve at least 0.9, where 1 is the maximum; inactive = score below 0.9.

A short description of one assay: CCTE_Harrill_HTTr_Apoptosis_MCF7: CCTE's 6-hour Apoptosis Assessment for the High-Throughput Transcriptomics (HTTr) Platform, in MCF-7 cells cultured in DMEM + 10% fetal bovine serum, Harrill Lab (AID 2284011). The gist of the method:
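MCF-7 cells in DMEM + 10% fetal bovine serum were exposed to chemicals for 6 hours over an eight-point dilution series. Caspase-3/7 activation was imaged by high content imaging with CellEvent Caspase 3/7 Green; bidirectional fitting used DMSO as baseline.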
In the case of `O=P(OCC(Br)CBr)(OCC(Br)CBr)OCC(Br)CBr` (stereo not given), the result was inactive.

`CC(O)C#N` (stereo not given): the outcome was inactive.

`Cc1ccc(O)cc1C`: the result was inactive.

In the case of `CC(Cc1ccc(OCC(=O)O)cc1)NCC(O)c1csc(C(F)(F)F)n1` (stereo not given), the result was inactive.

For the molecule `CCCN(CCC)c1c([N+](=O)[O-])cc(C(C)C)cc1[N+](=O)[O-]`, the outcome was inactive.

In the case of `O=C(O)CF`, the outcome was inactive.

For `CC(C)(C)OOC(C)(C)C`, the result was inactive.

With `O=P(Oc1ccccc1)(Oc1ccccc1)Oc1ccccc1`, the result was inactive.

`CCCCCCCc1ccc(O)cc1`: the result was inactive.

With `O=NN1CCCC1`, the outcome was inactive.

Regarding `CCOP(=S)(NC(C)C)Oc1ccccc1C(=O)OC(C)C` (stereo not given), the result was inactive.

Take `CCOC(=O)c1ccccc1C(=O)OCC`: the result was inactive.

On to `Clc1ccc(Oc2ccccc2)cc1`, for which the outcome was inactive.

Take `CCOP(=S)(S)OCC`: the outcome was inactive.

With `Nc1ccc(Cl)cc1`, the outcome was inactive.

As to `Nc1cc2c3c(c1)C(c1ccccc1)=N[C@@H](NC(=O)c1cccnc1)C(=O)N3CC2`, the outcome was inactive.

In the case of `Nc1ccc(Sc2ccc(N)cc2)cc1`, the outcome was inactive.

As to `c1ccc2c(c1)sc1ccccc12`, the result was inactive.

On to `CCCCN(CCCC)N=O`, for which the result was inactive.

For `CCNc1nc(Cl)nc(NC(C)(C)C)n1`, the result was inactive.

`CC(C)(C)N(NC(=O)c1ccc(Cl)cc1)C(=O)c1ccccc1`: the result was inactive.

Turning to `N#Cc1ccc(O)cc1`, the outcome was inactive.

On to `CCCCOCCOP(=O)(OCCOCCCC)OCCOCCCC`, for which the outcome was inactive.

As to `ClC(Cl)=C(c1ccc(Cl)cc1)c1ccccc1Cl`, the result was inactive.

As to `Cc1ccc2c(c1N)C(=O)c1ccccc1C2=O`, the outcome was inactive.

Consider `FC(F)(F)c1ccc(Cl)cc1`, for which the outcome was inactive.

For `O=S(=O)(c1ccc(O)cc1)c1ccc(O)cc1`, the outcome was inactive.

Take `c1ccc(OP(Oc2ccccc2)Oc2ccccc2)cc1`: the outcome was inactive.

With `CCCCN(CCCC)SN(C)C(=O)Oc1cccc2c1OC(C)(C)C2`, the outcome was inactive.

In the case of `CCOP(=S)(OCC)SCSc1ccc(Cl)cc1`, the result was inactive.

As for `CCCCOCC1CO1` (stereo not given), the outcome was inactive.

On to `c1cc2c3c(cccc3c1)CC2`, for which the outcome was inactive.

As to `CCN(CC)c1ccccc1`, the outcome was inactive.

Regarding `OCC1CO1` (stereo not given), the outcome was inactive.

Turning to `O=[N+]([O-])c1ccccc1`, the outcome was inactive.

With `ClC(Cl)c1ccccc1`, the result was inactive.

The next assay is described as follows: CCTE_Harrill_HTTr_CellCount_MCF7: CCTE's Cell Proliferation Assessment for the High-Throughput Transcriptomics (HTTr) Platform, Harrill Lab (AID 2284012; active = hit-call score of the fitted dose curve at least 0.9, where 1 is the maximum;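 note: count of Hoechst-stained nuclei per well by high-content imaging in MCF-7 cells; cells exposed to compound for six hours; intended direction is loss of nuclei count meaning fewer cells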). The gist of the method:
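For this full-screen endpoint, MCF-7 cultures received eight compound dilutions for six hours. Well nuclei counts from Hoechst imaging were analyzed relative to DMSO.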
With `O=P(OCC(Br)CBr)(OCC(Br)CBr)OCC(Br)CBr` (stereo not given), the outcome was inactive.

As for `CC(O)C#N` (stereo not given), the result was inactive.

With `Cc1ccc(O)cc1C`, the outcome was inactive.

In the case of `CC(Cc1ccc(OCC(=O)O)cc1)NCC(O)c1csc(C(F)(F)F)n1` (stereo not given), the result was inactive.

`CCCN(CCC)c1c([N+](=O)[O-])cc(C(C)C)cc1[N+](=O)[O-]`: the molecule was called inactive.

`O=C(O)CF`: the result was inactive.

With `CC(C)(C)OOC(C)(C)C`, the result was inactive.

For the molecule `O=NN1CCCC1`, the call was inactive.

On to `CCOP(=S)(NC(C)C)Oc1ccccc1C(=O)OC(C)C` (stereo not given), for which the call was inactive.

In the case of `CCOC(=O)c1ccccc1C(=O)OCC`, the molecule was classed as inactive.

For `CCOP(=S)(S)OCC`, the result was inactive.

Consider `c1ccc2c(c1)sc1ccccc12`, for which the molecule was classed as inactive.

On to `CCCCN(CCCC)N=O`, for which the molecule was classed as inactive.

Consider `CC(C)(C)N(NC(=O)c1ccc(Cl)cc1)C(=O)c1ccccc1`, for which the result was inactive.

For the molecule `N#Cc1ccc(O)cc1`, the call was inactive.

Regarding `CCCCOCC1CO1` (stereo not given), the call was inactive.

Regarding `c1cc2c3c(cccc3c1)CC2`, the outcome was inactive.

In the case of `CCN(CC)c1ccccc1`, the call was inactive.

With `O=[N+]([O-])c1ccccc1`, the call was inactive.
